From PubChem BioAssay (NCATS) come the findings set out here.

Results filed as inconclusive are left out. Values without a mark were called inactive. Calls of active or inactive are those of the source. Calls follow the shape of the dose curve; as a rule, active = well fitted curve in the direction sought with a large enough effect; inconclusive = small, poorly fitted or top-dose-only effect, or another doubt; inactive = no such curve, though single readings can be large; an effect the other way counts as inactive or inconclusive. Residues, ends and D or L forms follow the SMILES beside them. *: point of attachment. Cbz = O=C(OCc1ccccc1)*

A short description of assay [1]: qHTS of pediatric cancer cell lines to identify multiple opportunities for drug repurposing: Confirmatory screen for U-2 OS cells (AID 1347122). Also: nearly all actives have a fitted effect of over 65% in size. Also: potency is read from the fitted curve at half-maximal effect. The method in brief:
(§1)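 Viability after 48 h compound treatment at 37C, 500-1,000 cells/well, read as ATP luminescence with CellTiter-Glo. Primary screens used 11-point (MIPE, 0.78 nM-46 µM) or 8-point (NPC, 0.59 nM-46 µM) final concentrations; follow-up screens used 11-point dilutions.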

Assay [2] in a line: qHTS of pediatric cancer cell lines to identify multiple opportunities for drug repurposing: Confirmatory screen for Rh41 cells (AID 1347123).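 Also: 48 h compound exposure; nearly all actives have a fitted effect of over 60% in size.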 Also: potency is read from the fitted curve at half-maximal effect. The procedure, abridged:
as §1

Assay [3] in a line: qHTS of pediatric cancer cell lines to identify multiple opportunities for drug repurposing: Confirmatory screen for RD cells (AID 1347124).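 Also: cells exposed to compound for 48 h before viability readout; nearly all actives have a fitted effect of over 65% in size.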 Also: potency is read from the fitted curve at half-maximal effect. The procedure, abridged: as §1
Assay [4] can be described thus: qHTS of pediatric cancer cell lines to identify multiple opportunities for drug repurposing: Confirmatory screen for Rh18 cells (AID 1347125). Also: nearly all actives have a fitted effect of over 55% in size. Also: potency is read from the fitted curve at half-maximal effect. The method in brief:
as §1

Assay [5] can be described thus: qHTS of pediatric cancer cell lines to identify multiple opportunities for drug repurposing: Confirmatory screen for Rh30 cells (AID 1347126). Also: nearly all actives have a fitted effect of over 55% in size. Also: potency is read from the fitted curve at half-maximal effect. The procedure, abridged: as §1
Assay [6] is described as follows: qHTS of pediatric cancer cell lines to identify multiple opportunities for drug repurposing: Confirmatory screen for Saos-2 cells (AID 1347127). Also: nearly all actives have a fitted effect of over 60% in size. Also: potency is read from the fitted curve at half-maximal effect. The method in brief:
as §1

In assay [7] the test system is Zika virus NS2B-NS3 protease. Nature of the assay: Primary screen GU AMC qHTS for Zika virus inhibitors (AID 1347154). Also: nearly all actives have a fitted effect of over 70% in size. The procedure, abridged:
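Unlinked Zika NS2B hydrophilic domain–NS3 protease complex at 25 nM in 10 mM Tris-HCl pH 8.0, 0.01% Tween 20, with an AMC peptide substrate. Fluorescence change (340/450 nm) over 15 min at room temperature, normalized to controls, fitted to 4-parameter Hill.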

For assay [8], the system named is Zika virus NS2B-NS3 protease (unlinked complex). Briefly: Primary screen GU Rhodamine qHTS for Zika virus inhibitors: Unlinked NS2B-NS3 protease assay (AID 1347159). Also: nearly all actives have a fitted effect of over 60% in size. The procedure, abridged:
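Buffer 10 mM Tris-HCl pH 8.0, 0.01% Tween 20. Unlinked protease 25 nM; compound preincubation 15 min, RT, protected from light. Substrate Rhod110, 1.5 microM; ~15% conversion in 15 min.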

Assay [9] relates to Zika virus NS2B-NS3 protease (linked construct). Briefly: Primary screen NINDS Rhodamine qHTS for Zika virus inhibitors (AID 1347160). Also: nearly all actives have a fitted effect of over 55% in size. The procedure, abridged: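 Aprotinin served as in-plate control. Conditions: 25 nM linked NS2B-NS3, pH 8.0 Tris buffer, titrated compounds, 15 min preincubation and 15 min reaction with 1.5 microM Rhod110 substrate at room temperature.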
A short description of assay [10]: qHTS of pediatric cancer cell lines to identify multiple opportunities for drug repurposing: Confirmatory screen for SK-N-SH cells (AID 1347129).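 Also: cells exposed to compound for 48 h before viability read; nearly all actives have a fitted effect of over 60% in size.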 Also: potency is read from the fitted curve at half-maximal effect. The method in brief:
as §1

Assay [11] is described as follows: qHTS of pediatric cancer cell lines to identify multiple opportunities for drug repurposing: Confirmatory screen for OHS-50 cells (AID 1347128).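 Also: compound exposure lasted 48 h at 37 degrees C; nearly all actives have a fitted effect of over 55% in size.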 Also: potency is read from the fitted curve at half-maximal effect. The method in brief: as §1

Take `COc1ccc(C=Cc2cc(OC)c(OC)c(OC)c2)cc1NC(=O)[C@H](N)CO`: the Potency is 117 nM (active) in assay [1]; 104 nM (active) in assay [2]; 131 nM (active) in assay [3]; 928 nM (active) in assay [5]; 73.7 nM (active) in [6]. The Potency result in assay [4] and in [7] was “inactive” each time.
For the molecule `C[C@H]1[C@@H](OC(=O)CCC(=O)O)O[C@@H]2O[C@@]3(C)CC[C@@H]4[C@H](C)CC[C@@H]1[C@@]24OO3`, the Potency in assay [1] was 13100 nM (active); in [2] it was 5850 nM (active); in assay [3], 1040 nM (active); in assay [6], 1310 nM (active). The Potency result in [7], in assay [8] and in assay [9] was “inactive” throughout.
With `CO[C@@H]1[C@@H](O)[C@H](O)[C@@H](n2c3c(Cl)cccc3c3c4c(c5c6cccc(Cl)c6[nH]c5c32)C(=O)NC4=O)O[C@@H]1CO`, the Potency was 4140 nM (active) in assay [1], 5850 nM (active) in assay [2], 6570 nM (active) in [4] and 2640 nM (active) in [10]. Further, the Potency entry in assay [5] and in assay [7] was “inactive” throughout.
With `CCc1cnn2c(NCc3ccc[n+]([O-])c3)cc(N3CCCC[C@@H]3CCO)nc12`, the Potency result in assay [1], in assay [2], in assay [3], in assay [6], in assay [10] and in [7] was “inactive” each time.
For the molecule `CC(C)C[C@H](NC(=O)CNC(=O)c1cc(Cl)ccc1Cl)B1OC(=O)CC(CC(=O)O)(C(=O)O)O1` (stereo partly specified), the Potency in assay [1] was 827 nM (active); in [2], 233 nM (active); in assay [3], 414 nM (active); in [4] it was 369 nM (active); in assay [6], 4650 nM (active); in [11], 585 nM (active). The Potency entry in assay [7] is “inactive”.
As for `CCN(CC)CCNC(=O)c1c(C)[nH]c(C=C2C(=O)Nc3ccc(F)cc32)c1C`, the Potency in assay [1] is 24000 nM (active); in assay [2] it was 7590 nM (active); in [3] it was 15100 nM (active); in [4], 26900 nM (active); in [5], 12000 nM (active); in assay [6], 26900 nM (active). The Potency in assay [11] is 10700 nM (active); in assay [10], 9590 nM (active). Also, the Potency result in [7] was “inactive”.
For the molecule `Cc1ncc(-c2ccnc(Nc3ccc(S(C)(=O)=O)cc3)n2)n1C(C)C`, the Potency was 3290 nM (active) in assay [1]; 2930 nM (active) in assay [2]; 5220 nM (active) in assay [3]; 3690 nM (active) in assay [6]; 3290 nM (active) in [11]. The Potency result in assay [8] and in assay [9] was “inactive” each time.
As for `Cn1cc(-c2cnn3c(N)c(Br)c([C@H]4CCCNC4)nc23)cn1`, the Potency in assay [1] is 2930 nM (active); in assay [2] it was 23300 nM (active); in assay [5] it was 3690 nM (active). In addition, the Potency entry in assay [3], in assay [4] and in assay [7] was “inactive” in each case.
In the case of `CS[C@H]1SC[C@@H]2C(=O)N(C)[C@H](C(C)C)C(=O)OC[C@H](NC(=O)c3cnc4ccccc4n3)C(=O)N[C@H](C)C(=O)N(C)[C@@H]1C(=O)N(C)[C@H](C(C)C)C(=O)OC[C@H](NC(=O)c1cnc3ccccc3n1)C(=O)N[C@H](C)C(=O)N2C`, the Potency in [1] was 20.8 nM (active); in assay [2] it was 5.9 nM (active); in assay [10], 13.2 nM (active). The Potency entry in assay [4], in [6] and in assay [7] was “inactive” each time.
Take `Cc1[nH]c(C=C2C(=O)Nc3ccccc32)c(C)c1CCC(=O)O`: the Potency entry in assay [1], in assay [2], in [3], in assay [4], in [6] and in assay [10] was “inactive” throughout. Further, the Potency result in assay [7] was “inactive”.
Turning to `CCCCC(=O)O[C@]1(C(=O)CO)[C@@H](C)C[C@H]2[C@@H]3CCC4=CC(=O)C=C[C@]4(C)[C@@]3(F)[C@@H](O)C[C@@]21C`, the Potency result in assay [1], in [2], in [3], in [4], in assay [6] and in assay [11] was “inactive” each time. Also, the Potency result in [10] and in assay [7] was “inactive” throughout.
Turning to `O=C(C=Cc1ccc(CN(CCO)CCc2c[nH]c3ccccc23)cc1)NO`, the Potency in [1] was 165 nM (active); in assay [2], 58.5 nM (active); in assay [4], 233 nM (active); in assay [5] it was 414 nM (active); in [10] it was 118 nM (active). Besides, in assay [7], the Potency result is “inactive”.
On to `COc1ccc(Nc2cc(-c3cnc(N)nc3)nc(N3CCOCC3)n2)cn1`, for which the Potency is 9270 nM (active) in assay [1]; 4140 nM (active) in assay [2]; 2610 nM (active) in assay [3]; 11700 nM (active) in [4]; 3290 nM (active) in assay [6]. In addition, in [7], the Potency entry is “inactive”.
For `CC(C)C[C@@H](C=O)NC(=O)[C@H](CC(C)C)NC(=O)[C@H](CC(C)C)NC(=O)OCc1ccccc1` (Cbz-Leu-Leu-Leu-aldehyde), the Potency was 2080 nM (active) in assay [1]; 1170 nM (active) in [2]; 657 nM (active) in [3]; 1650 nM (active) in assay [4]; 1470 nM (active) in assay [6]; 928 nM (active) in [11]. The Potency in [10] was 833 nM (active). Also, the Potency result in [7] is “inactive”.
For `O=C(O)C[C@H](O)C[C@H](O)C=Cc1c(C2CC2)nc2ccccc2c1-c1ccc(F)cc1`, the Potency in assay [1] was 1650 nM (active); in assay [2], 4650 nM (active); in assay [3], 11700 nM (active); in assay [4], 3690 nM (active); in assay [5], 2330 nM (active); in [11], 10400 nM (active). Further, the Potency entry in [7] was “inactive”.
On to `C=CC(=O)Nc1cccc(Nc2nc(NC3CCC(N(C)C)CC3)nc3c2ncn3C(C)C)c1` (stereo unspecified), for which the Potency in assay [1] is 5220 nM (active); in assay [2], 414 nM (active); in assay [3], 737 nM (active); in assay [4], 657 nM (active); in [6] it was 1650 nM (active); in assay [10], 2960 nM (active). The Potency result in assay [7] is “inactive”.
Consider `C[N+](C)([O-])CCNc1ccc(NCC[N+](C)(C)[O-])c2c1C(=O)c1c(O)ccc(O)c1C2=O`, for which the Potency entry in assay [1], in [4], in [5], in assay [10] and in assay [7] was “inactive” in each case. In addition, in assay [2], the Potency is 18500 nM (active).
